Laboratory results taken from article PMC7862700, “An all-to-all approach to the identification of sequence-specific readers for epigenetic DNA modifications on cytosine”.

Key:
Assay in all cases: DAPPL (digital affinity profiling via proximity ligation, sequencing); 10 mM Tris-HCl pH 7.5, 50 mM NaCl, 1 mM DTT, 4% glycerol, room temperature, 30 min; GST-TFs on glutathione beads, 16-mer random dsDNA library, 0.1% formaldehyde crosslink after washing; high values mean tight binding
FLI1 = target: T1, FLI1 (Homo sapiens, UniProt Q01543 1-452); settings: protein: recombinant; tags: N-terminal GST; dsDNA, one strand shown
T1 sequence: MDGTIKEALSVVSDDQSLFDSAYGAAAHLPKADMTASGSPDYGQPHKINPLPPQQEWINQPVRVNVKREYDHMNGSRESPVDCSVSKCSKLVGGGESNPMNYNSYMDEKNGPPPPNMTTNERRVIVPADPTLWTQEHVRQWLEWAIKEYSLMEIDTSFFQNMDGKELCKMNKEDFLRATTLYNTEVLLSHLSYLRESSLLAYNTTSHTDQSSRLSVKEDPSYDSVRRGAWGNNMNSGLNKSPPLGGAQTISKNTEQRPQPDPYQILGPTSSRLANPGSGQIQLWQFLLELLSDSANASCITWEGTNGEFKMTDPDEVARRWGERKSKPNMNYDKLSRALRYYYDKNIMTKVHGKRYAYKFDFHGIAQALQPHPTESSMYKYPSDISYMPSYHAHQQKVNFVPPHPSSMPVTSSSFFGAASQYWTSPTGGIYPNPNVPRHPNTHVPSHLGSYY
Procedure, shortened: (§1)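 Pools of DNA-barcoded human transcription factors, expressed in yeast as GST fusions on glutathione beads and combined with a tag-only sample, were incubated with 200 nmole of a 16-mer random double-stranded DNA library. Incubation took 30 min at room temperature in Tris/NaCl/DTT/glycerol buffer and was followed by washing, 0.1% formaldehyde crosslinking, proximity ligation (BsaI/T4 ligase, 1 h, 37 °C), PCR amplification and sequencing on an Illumina NextSeq500. Binding signal is the ratio of a hexamer's read frequency for a factor to its frequency for the tag-only sample.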

ELK1 = target: T2, ELK1 (Homo sapiens, UniProt P19419 1-428); settings: protein: recombinant; tags: N-terminal GST; dsDNA, one strand shown
T2 sequence: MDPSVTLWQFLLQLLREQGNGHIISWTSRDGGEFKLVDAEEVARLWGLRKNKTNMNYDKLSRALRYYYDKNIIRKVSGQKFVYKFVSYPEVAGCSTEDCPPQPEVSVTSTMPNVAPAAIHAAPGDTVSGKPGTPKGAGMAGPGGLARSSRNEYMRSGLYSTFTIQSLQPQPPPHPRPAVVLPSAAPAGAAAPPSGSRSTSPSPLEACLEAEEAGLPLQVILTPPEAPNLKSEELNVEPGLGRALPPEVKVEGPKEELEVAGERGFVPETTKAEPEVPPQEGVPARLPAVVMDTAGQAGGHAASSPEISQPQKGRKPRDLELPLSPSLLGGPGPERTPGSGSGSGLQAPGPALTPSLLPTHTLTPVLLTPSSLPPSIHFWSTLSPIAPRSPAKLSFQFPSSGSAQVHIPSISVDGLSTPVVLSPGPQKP
Procedure, shortened: as §1

GABPA = target: T3, GABPA (Homo sapiens, UniProt Q06546 1-454); settings: protein: recombinant; tags: N-terminal GST; dsDNA, one strand shown
T3 sequence: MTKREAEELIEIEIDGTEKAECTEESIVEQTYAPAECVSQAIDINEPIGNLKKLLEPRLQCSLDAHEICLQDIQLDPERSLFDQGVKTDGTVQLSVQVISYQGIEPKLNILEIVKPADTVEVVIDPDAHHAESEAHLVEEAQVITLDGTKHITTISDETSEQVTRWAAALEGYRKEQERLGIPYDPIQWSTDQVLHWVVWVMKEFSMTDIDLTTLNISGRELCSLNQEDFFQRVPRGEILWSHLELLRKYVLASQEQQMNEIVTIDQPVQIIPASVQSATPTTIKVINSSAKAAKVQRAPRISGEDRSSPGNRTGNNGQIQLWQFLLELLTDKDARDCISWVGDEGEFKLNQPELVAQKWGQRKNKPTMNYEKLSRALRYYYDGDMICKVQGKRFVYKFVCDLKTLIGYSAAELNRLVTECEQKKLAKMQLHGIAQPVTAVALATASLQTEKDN
Procedure, shortened: as §1

ERG = target: T4, ERG (Homo sapiens, UniProt P11308 1-479); settings: protein: recombinant; tags: N-terminal GST; dsDNA, one strand shown
T4 sequence: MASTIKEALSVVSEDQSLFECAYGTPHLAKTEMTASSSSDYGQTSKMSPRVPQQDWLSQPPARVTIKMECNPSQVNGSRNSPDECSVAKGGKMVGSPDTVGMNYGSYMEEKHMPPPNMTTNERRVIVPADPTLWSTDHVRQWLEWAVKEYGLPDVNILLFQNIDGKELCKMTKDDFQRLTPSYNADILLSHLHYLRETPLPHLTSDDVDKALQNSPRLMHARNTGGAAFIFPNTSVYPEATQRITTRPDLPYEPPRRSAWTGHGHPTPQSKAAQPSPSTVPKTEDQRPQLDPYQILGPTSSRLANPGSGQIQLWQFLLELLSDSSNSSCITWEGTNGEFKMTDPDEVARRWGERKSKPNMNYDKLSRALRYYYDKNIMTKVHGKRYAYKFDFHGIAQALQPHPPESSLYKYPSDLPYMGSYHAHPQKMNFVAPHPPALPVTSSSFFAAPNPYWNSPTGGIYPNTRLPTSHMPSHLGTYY
Procedure, shortened: as §1

ELF1 = ELF1 (Homo sapiens, UniProt P32519 1-619); settings: protein: recombinant; tags: N-terminal GST; dsDNA, one strand shown
Procedure, shortened: as §1

EHF = target: T5, EHF (Homo sapiens, UniProt Q9NZC4 1-300); settings: protein: recombinant; tags: N-terminal GST; dsDNA, one strand shown
T5 sequence: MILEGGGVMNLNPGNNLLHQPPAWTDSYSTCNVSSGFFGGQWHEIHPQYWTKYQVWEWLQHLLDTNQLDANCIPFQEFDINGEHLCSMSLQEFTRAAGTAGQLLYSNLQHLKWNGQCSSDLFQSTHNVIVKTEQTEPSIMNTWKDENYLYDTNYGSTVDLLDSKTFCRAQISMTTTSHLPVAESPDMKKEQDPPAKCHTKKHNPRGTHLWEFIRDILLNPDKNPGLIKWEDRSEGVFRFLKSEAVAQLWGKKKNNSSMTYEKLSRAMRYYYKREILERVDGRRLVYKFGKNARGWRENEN
Procedure, shortened: as §1

SPI1 = SPI1 (Homo sapiens, UniProt P17947 1-270); settings: protein: recombinant; tags: N-terminal GST; dsDNA, one strand shown
Procedure, shortened: as §1

SPIB = SPIB (Homo sapiens, UniProt Q01892 1-262); settings: protein: recombinant; tags: N-terminal GST; dsDNA, one strand shown
Procedure, shortened: as §1

ELK3 = target: T6, ELK3 (Homo sapiens, UniProt P41970 1-407); settings: protein: recombinant; tags: N-terminal GST; dsDNA, one strand shown
T6 sequence: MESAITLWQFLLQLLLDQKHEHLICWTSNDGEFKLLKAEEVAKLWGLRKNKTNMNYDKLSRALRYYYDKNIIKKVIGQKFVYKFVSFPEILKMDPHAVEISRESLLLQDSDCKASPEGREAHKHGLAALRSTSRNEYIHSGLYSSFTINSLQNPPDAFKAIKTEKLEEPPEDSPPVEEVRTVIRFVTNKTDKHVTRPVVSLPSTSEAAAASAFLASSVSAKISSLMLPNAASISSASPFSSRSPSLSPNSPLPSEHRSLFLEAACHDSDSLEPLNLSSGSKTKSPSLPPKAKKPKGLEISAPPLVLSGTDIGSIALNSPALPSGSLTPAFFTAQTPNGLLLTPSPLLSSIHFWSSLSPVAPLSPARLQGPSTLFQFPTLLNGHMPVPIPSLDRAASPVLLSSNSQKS
Procedure, shortened: as §1

FEV = target: T7, FEV (Homo sapiens, UniProt Q99581 1-238); settings: protein: recombinant; tags: N-terminal GST; dsDNA, one strand shown
T7 sequence: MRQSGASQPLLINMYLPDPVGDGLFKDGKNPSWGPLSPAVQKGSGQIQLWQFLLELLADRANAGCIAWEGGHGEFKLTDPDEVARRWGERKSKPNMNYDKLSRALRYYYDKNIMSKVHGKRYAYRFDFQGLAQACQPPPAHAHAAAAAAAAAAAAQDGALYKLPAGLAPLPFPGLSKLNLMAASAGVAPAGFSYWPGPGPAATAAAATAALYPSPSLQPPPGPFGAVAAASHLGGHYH
Procedure, shortened: as §1

ETV5 = ETV5 (Homo sapiens, UniProt P41161 1-510); settings: protein: recombinant; tags: N-terminal GST; dsDNA, one strand shown
Procedure, shortened: as §1

HSF1 = HSF1 (Homo sapiens, UniProt Q00613 1-529); settings: protein: recombinant; tags: N-terminal GST; chain copies: 3; dsDNA, one strand shown
Procedure, shortened: as §1

SPIC = target: T8, SPIC (Homo sapiens, UniProt Q8N5J4 1-248); settings: protein: recombinant; tags: N-terminal GST; dsDNA, one strand shown
T8 sequence: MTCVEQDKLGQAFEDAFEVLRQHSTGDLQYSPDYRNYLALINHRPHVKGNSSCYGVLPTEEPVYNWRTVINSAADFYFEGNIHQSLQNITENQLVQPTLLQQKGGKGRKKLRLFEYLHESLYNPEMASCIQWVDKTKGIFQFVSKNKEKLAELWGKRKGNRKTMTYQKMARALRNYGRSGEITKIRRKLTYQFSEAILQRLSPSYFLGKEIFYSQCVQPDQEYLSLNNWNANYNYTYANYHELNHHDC
Procedure, shortened: as §1

ELF4 = ELF4 (Homo sapiens, UniProt Q99607 1-663); settings: protein: recombinant; tags: N-terminal GST; dsDNA, one strand shown
Procedure, shortened: as §1

ELK4 = target: T9, ELK4 (Homo sapiens, UniProt P28324-2 1-405); settings: protein: recombinant; tags: N-terminal GST; dsDNA, one strand shown
T9 sequence: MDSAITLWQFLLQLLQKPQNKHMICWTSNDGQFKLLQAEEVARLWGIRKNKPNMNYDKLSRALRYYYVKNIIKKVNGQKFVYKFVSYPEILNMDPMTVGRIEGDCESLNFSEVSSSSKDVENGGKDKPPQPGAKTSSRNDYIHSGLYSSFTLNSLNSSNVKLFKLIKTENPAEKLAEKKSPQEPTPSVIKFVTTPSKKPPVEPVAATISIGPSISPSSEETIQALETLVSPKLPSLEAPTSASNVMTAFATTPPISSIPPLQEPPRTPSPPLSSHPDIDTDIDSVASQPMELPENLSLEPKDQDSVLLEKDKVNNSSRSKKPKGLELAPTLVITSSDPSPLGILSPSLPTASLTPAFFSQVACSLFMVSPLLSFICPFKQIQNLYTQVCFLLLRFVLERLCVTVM
Procedure, shortened: as §1

ETV2 = target: T10, ETV2 (Homo sapiens, UniProt O00321 1-342); settings: protein: recombinant; tags: N-terminal GST; dsDNA, one strand shown
T10 sequence: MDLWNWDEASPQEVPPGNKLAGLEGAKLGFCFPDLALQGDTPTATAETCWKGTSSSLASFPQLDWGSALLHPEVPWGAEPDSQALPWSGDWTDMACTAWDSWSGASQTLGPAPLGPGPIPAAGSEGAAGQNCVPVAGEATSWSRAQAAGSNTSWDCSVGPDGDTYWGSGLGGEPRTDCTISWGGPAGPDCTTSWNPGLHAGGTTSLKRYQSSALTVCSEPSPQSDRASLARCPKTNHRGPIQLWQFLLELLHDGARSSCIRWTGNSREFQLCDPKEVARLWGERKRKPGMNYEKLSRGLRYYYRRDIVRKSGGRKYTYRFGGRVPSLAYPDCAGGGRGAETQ
Procedure, shortened: as §1

ELF3 = target: T11, ELF3 (Homo sapiens, UniProt P78545 1-371); settings: protein: recombinant; tags: N-terminal GST; dsDNA, one strand shown
T11 sequence: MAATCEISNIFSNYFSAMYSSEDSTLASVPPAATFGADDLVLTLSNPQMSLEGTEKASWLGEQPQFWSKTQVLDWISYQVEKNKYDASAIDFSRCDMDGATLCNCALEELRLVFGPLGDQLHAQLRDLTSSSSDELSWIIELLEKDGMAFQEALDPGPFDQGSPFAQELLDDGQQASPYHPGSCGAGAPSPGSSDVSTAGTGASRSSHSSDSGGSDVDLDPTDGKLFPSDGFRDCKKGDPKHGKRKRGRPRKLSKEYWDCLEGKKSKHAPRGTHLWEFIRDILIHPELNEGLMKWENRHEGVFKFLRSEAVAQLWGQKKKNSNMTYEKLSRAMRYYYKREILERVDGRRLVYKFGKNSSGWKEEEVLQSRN
Procedure, shortened: as §1

CRX = CRX (Homo sapiens, UniProt O43186 1-299); settings: protein: recombinant; tags: N-terminal GST; dsDNA, one strand shown
Procedure, shortened: as §1

ETV1 = ETV1 (Homo sapiens, UniProt P50549 1-477); settings: protein: recombinant; tags: N-terminal GST; dsDNA, one strand shown
Procedure, shortened: as §1

Sequence of HSF1 (Q00613 whole entry): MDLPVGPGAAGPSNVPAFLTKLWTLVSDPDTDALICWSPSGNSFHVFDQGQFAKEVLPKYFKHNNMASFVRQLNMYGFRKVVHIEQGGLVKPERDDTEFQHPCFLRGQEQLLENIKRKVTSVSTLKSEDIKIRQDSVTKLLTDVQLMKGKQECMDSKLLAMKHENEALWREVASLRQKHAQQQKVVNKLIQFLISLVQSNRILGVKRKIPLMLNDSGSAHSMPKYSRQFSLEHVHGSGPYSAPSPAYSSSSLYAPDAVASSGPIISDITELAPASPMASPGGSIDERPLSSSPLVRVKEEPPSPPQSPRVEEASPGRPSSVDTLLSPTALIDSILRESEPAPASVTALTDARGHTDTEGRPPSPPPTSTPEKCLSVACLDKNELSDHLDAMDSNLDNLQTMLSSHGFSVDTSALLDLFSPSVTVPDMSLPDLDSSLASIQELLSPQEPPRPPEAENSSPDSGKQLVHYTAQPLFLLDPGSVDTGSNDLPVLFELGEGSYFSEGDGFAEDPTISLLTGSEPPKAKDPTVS
Sequence of CRX (O43186 whole entry): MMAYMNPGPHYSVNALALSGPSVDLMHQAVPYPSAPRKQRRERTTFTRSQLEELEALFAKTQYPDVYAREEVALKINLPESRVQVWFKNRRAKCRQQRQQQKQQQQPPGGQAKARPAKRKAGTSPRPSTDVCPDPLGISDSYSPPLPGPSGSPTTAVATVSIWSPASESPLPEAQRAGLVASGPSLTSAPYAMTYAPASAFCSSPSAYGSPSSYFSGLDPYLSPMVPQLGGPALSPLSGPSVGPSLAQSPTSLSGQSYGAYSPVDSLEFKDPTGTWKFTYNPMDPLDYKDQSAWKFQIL
Sequence of ELF1 (P32519 whole entry): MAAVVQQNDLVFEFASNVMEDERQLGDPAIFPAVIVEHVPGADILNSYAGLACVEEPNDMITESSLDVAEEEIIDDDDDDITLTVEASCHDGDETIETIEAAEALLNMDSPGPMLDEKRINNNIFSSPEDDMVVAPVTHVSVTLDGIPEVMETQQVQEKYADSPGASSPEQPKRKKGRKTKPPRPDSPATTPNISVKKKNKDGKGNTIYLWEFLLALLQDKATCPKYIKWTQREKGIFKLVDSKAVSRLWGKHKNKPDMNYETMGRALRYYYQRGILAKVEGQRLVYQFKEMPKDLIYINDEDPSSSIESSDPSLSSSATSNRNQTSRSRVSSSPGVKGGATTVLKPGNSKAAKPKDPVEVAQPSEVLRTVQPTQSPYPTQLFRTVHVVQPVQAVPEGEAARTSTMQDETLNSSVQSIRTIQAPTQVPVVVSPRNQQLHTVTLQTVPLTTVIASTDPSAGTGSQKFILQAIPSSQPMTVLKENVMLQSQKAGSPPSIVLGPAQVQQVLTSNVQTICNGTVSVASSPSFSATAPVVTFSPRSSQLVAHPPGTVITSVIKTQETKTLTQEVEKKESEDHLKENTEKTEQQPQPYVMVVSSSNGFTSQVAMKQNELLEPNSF
Sequence of SPIB (Q01892 whole entry): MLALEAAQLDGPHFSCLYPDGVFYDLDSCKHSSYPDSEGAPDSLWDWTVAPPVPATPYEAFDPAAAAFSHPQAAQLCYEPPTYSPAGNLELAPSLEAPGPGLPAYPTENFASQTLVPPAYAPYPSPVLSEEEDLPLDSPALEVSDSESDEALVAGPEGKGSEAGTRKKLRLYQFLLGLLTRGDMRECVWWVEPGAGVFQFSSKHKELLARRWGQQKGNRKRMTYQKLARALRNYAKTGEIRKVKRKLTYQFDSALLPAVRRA
Sequence of ETV1 (P50549 whole entry): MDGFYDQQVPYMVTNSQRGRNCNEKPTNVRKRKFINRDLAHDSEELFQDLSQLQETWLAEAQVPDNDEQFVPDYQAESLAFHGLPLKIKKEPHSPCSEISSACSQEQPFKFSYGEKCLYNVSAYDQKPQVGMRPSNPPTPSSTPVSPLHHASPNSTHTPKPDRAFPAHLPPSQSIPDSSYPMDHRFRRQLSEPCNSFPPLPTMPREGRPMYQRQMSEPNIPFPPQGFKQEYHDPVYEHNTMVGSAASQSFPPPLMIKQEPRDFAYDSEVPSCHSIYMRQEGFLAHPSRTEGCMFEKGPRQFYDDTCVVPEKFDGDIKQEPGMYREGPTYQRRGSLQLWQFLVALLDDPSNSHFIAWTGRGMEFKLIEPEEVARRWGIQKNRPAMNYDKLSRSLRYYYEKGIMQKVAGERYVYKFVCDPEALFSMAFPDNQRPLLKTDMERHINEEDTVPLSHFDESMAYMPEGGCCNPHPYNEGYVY
Sequence of ELF4 (Q99607 whole entry): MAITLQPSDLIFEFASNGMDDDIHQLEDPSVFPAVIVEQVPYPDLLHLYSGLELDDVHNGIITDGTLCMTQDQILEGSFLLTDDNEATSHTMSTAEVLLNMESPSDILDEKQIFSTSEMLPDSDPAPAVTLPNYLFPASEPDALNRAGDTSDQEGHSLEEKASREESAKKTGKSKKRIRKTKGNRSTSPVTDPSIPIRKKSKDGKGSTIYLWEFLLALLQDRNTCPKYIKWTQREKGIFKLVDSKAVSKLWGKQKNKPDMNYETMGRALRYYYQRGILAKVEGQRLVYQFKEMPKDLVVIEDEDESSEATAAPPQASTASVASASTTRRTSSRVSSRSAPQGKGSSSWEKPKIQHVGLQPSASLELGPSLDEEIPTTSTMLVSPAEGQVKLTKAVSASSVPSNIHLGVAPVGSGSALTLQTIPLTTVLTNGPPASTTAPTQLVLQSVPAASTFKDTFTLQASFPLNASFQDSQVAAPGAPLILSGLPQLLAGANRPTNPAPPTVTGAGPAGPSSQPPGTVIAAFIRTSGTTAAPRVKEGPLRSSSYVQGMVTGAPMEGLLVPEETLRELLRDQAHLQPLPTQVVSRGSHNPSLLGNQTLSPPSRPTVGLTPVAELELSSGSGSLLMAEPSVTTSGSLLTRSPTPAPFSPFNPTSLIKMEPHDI
Sequence of ETV5 (P41161 whole entry): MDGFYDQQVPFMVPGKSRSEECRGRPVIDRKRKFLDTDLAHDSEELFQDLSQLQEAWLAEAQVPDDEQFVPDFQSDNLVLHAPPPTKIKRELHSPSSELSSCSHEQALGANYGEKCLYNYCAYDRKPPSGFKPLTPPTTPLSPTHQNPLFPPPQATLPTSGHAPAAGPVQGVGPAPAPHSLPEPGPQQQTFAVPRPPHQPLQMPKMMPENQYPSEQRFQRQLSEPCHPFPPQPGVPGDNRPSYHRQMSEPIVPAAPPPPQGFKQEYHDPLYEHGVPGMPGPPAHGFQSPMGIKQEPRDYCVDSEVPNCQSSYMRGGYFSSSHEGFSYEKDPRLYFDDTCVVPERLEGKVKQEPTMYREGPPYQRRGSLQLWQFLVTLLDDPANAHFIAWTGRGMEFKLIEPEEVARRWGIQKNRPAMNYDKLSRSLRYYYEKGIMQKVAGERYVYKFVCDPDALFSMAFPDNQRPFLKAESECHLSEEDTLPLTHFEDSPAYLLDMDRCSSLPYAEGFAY

Sequence: TTTACC
- binding signal (FLI1): 1.28 fold enrichment (6-mer frequency, TF over GST control)
- binding signal (ELK1): 1.2 fold enrichment (6-mer frequency, TF over GST control)
- binding signal (GABPA): 1.24 fold enrichment (6-mer frequency, TF over GST control)
- binding signal (ERG): 1.18 fold enrichment (6-mer frequency, TF over GST control)
- binding signal (ELF1): 1.23 fold enrichment (6-mer frequency, TF over GST control)
- binding signal (EHF): 1.31 fold enrichment (6-mer frequency, TF over GST control)
- binding signal (SPI1): 1.17 fold enrichment (6-mer frequency, TF over GST control)
- binding signal (SPIB): 1.21 fold enrichment (6-mer frequency, TF over GST control)
- binding signal (ELK3): 1.37 fold enrichment (6-mer frequency, TF over GST control)
- binding signal (FEV): 1.32 fold enrichment (6-mer frequency, TF over GST control)
- binding signal (ETV5): 1.29 fold enrichment (6-mer frequency, TF over GST control)
- binding signal (HSF1): 1.25 fold enrichment (6-mer frequency, TF over GST control)
- binding signal (SPIC): 1.17 fold enrichment (6-mer frequency, TF over GST control)
- binding signal (ELF4): 1.24 fold enrichment (6-mer frequency, TF over GST control)
- binding signal (ELK4): 1.41 fold enrichment (6-mer frequency, TF over GST control)
- binding signal (ETV2): 1.3 fold enrichment (6-mer frequency, TF over GST control)
- binding signal (ELF3): 1.2 fold enrichment (6-mer frequency, TF over GST control)
- binding signal (CRX): 1.48 fold enrichment (6-mer frequency, TF over GST control)
- binding signal (ETV1): 1.16 fold enrichment (6-mer frequency, TF over GST control)
